Results published in article PMC5540273 (PLoS ONE, 2017).

Tests used:
Conditions in all cases: concentration: 1 μM, replicates: in singlicate; n = 1
PCTK2 = test system: T1, PCTK2
T1 construct: gene CDK17

PCTK3 = test system: T2, PCTK3
T2 construct: gene CDK18

PDGFRA = test system: PDGFRA
PDGFRB = test system: PDGFRB
PDPK1 = test system: PDPK1
PFTAIRE2 = test system: PFTAIRE2
PFTK1 = test system: T3, PFTK1
T3 construct: gene CDK14

PHKG1 = test system: PHKG1
PHKG2 = test system: PHKG2
PIK3C2B = test system: PIK3C2B
PIK3C2G = test system: PIK3C2G
PIK3CA = test system: PIK3CA
PIK3CB = test system: PIK3CB
PIK3CD = test system: PIK3CD
PIK3CG = test system: PIK3CG
PIK4CB = test system: T4, PIK4CB
T4 construct: gene PI4KB

PIKFYVE = test system: PIKFYVE
PIM1 = test system: PIM1
PIM2 = test system: PIM2
PIM3 = test system: PIM3
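Note: KINOMEscan kinase panel screen.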

| Compound | %Inh (PCTK2) | %Inh (PCTK3) | %Inh (PDGFRA) | %Inh (PDGFRB) | %Inh (PDPK1) | %Inh (PFTAIRE2) | %Inh (PFTK1) | %Inh (PHKG1) | %Inh (PHKG2) | %Inh (PIK3C2B) | %Inh (PIK3C2G) | %Inh (PIK3CA) | %Inh (PIK3CB) | %Inh (PIK3CD) | %Inh (PIK3CG) | %Inh (PIK4CB) | %Inh (PIKFYVE) | %Inh (PIM1) | %Inh (PIM2) | %Inh (PIM3) |
| --- | --- | --- | --- | --- | --- | --- | --- | --- | --- | --- | --- | --- | --- | --- | --- | --- | --- | --- | --- | --- |
| N#Cc1cnc2cc(-c3cnc(CNCCN4CCOCC4)s3)ccc2c1Nc1ccc(Oc2ccccc2)cc1 [GW664114] | 11% | 18% | 0% | 24% | 0% | 22% | 18% | 0% | 0% | 0% | 0% | 0% | 0% | 7% | 0% | 11% | 100% | 11% | 0% | 8% |
| COC(=O)Nc1nc2cc(Oc3ccc(NC(=O)Nc4cccc(SC)c4)cc3)ccc2[nH]1.Cl [GW697999] | 6% | 26% | 99.4% | 100% | 0% | 15% | 20% | 3% | 34% | 0% | 85% | 0% | 0% | 0% | 0% | 0% | 0% | 12% | 0% | 0% |
| CC(C)NCC(Cc1ccccc1)NC(=O)c1cc(Br)c(-c2ccnc3[nH]ccc23)s1.Cl.Cl (centres unmarked) [GSK1383281] | 13% | 0% | 37% | 74% | 0% | 0% | 27% | 0% | 16% | 0% | 0% | 0% | 0% | 0% | 0% | 0% | 0% | 11% | 0% | 0% |
| Cc1ccc(C)c(NC(=O)Nc2ccc(C)c(-c3ccc(C(=O)Nc4ccncc4)cc3)c2)c1 [GSK1398473] | 0% | 23% | 80% | 100% | 2% | 12% | 14% | 0% | 0% | 0% | 0% | 0% | 0% | 0% | 0% | 8% | 0% | 16% | 0% | 1% |
| COc1cc(Nc2nccc(N3CCC(NS(=O)(=O)c4ccc(NC(C)=O)cc4)CC3)n2)cc(OC)c1OC [GSK1379825] | 0% | 25% | 6% | 90% | 21% | 0% | 5% | 0% | 0% | 0% | 9% | 0% | 0% | 91.6% | 99.7% | 9% | 82% | 0% | 0% | 0% |
| COc1ccc(NC(=O)c2ccoc2)cc1-c1ccc(C(=O)NCC2CC2)cc1 [GW810437] | 9% | 0% | 21% | 4% | 0% | 13% | 47% | 0% | 0% | 14% | 0% | 9% | 24% | 0% | 12% | 20% | 31% | 0% | 12% | 0% |
| CCn1c(-c2nonc2N)nc2c(-c3ccccc3)ncc(OCCCN)c21.O=C(O)C(F)(F)F.O=C(O)C(F)(F)F [GSK260205] | 0% | 0% | 18% | 98.8% | 0% | 0% | 13% | 0% | 0% | 1% | 9% | 0% | 0% | 1% | 0% | 0% | 98.8% | 62% | 2% | 44% |
| CN(c1ccc(NC(=O)Nc2cccc(Cl)c2)cc1)c1ccnc(N)n1.Cl [GW830707] | 0% | 10% | 97.5% | 100% | 20% | 1% | 15% | 23% | 0% | 0% | 11% | 0% | 20% | 48% | 0% | 3% | 0% | 0% | 11% | 3% |
| Cc1ccc(Nc2ccnc(Nc3ccc(C)c(F)c3)n2)cc1O.Cl [GW582868] | 0% | 20% | 3% | 96.9% | 0% | 0% | 1% | 0% | 0% | 0% | 0% | 0% | 0% | 11% | 0% | 8% | 24% | 52% | 0% | 0% |
| CC(C)c1nc(-c2cccc(NS(=O)(=O)c3c(F)cccc3F)c2)c(-c2ccnc(Nc3ccc(N4CCOCC4)nc3)n2)s1.Cl [GSK1723980] | 100% | 100% | 88% | 100% | 0% | 69% | 82% | 0% | 0% | 7% | 0% | 0% | 0% | 0% | 0% | 0% | 0% | 0% | 0% | 0% |
